Compounds without any hit were thinned out: in the full panel of roughly 83,000, 20% have a hit.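 Negative percent growth values reflect cell death: -40 means 40% of the cells present at the start died, and -100 means all died.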 Unmarked numbers belong to inactive results. Active and inactive are the calls of the source. How the source made its calls: active means growth percent below 10; inactive means the rest.

Common to all, as to assay: NCI-60 one-dose screen, 48 h (100 = growth as untreated, 0 = no growth, -100 = all killed)
What all share (conditions): 10 µM unless noted

Experiment [1] relates to NCI-H23 lung.
The test system of experiment [2] is NCI-H226 lung.
Experiment [3] deals with NCI-H322M lung.
The subject of experiment [4] is HOP-62 NSCLC.
Experiment [5] has as its system NCI-H460 lung.
Experiment [6] deals with HOP-92 NSCLC.
Experiment [7] has as its system NCI-H522 lung.
Experiment [8] has as its system A549/ATCC NSCLC.
Experiment [9] relates to 786-0 renal.
The test system of experiment [10] is COLO 205 colon.
The subject of experiment [11] is DU-145 prostate.
The test system of experiment [12] is K-562 leukemia.
The subject of experiment [13] is MALME-3M melanoma.
Experiment [14] has as its system MDA-MB-231 breast.
Experiment [15] has as its system RXF 393 renal.
Experiment [16] deals with SF-268 CNS.
The subject of experiment [17] is SF-295 CNS.
Experiment [18] concerns SF-539 CNS.
Experiment [19] concerns UACC-257 melanoma.
The subject of experiment [20] is M14 melanoma.

On to `COCCn1cc(-c2nc(-c3c[nH]c4ncccc34)cs2)c2ccccc21`, for which the growth is 40.7% in [1]; 48.2% in experiment [2]; 43.4% in [3]; 47.2% in experiment [4]; 22.6% in experiment [5]; 2.56% (active) in [6]. The growth in experiment [7] was 46.7%; in experiment [8], 52.2%; in experiment [9] it was 77.9%; in experiment [10] it was 24.8%; in experiment [11], 85.5%; in experiment [12], 28.5%. Moreover, the growth was 97.8% in [13]; 22.5% in experiment [14]; 51.6% in experiment [15]; 63.9% in [16]; 68.8% in experiment [17]; 68.4% in [18]. Moreover, the growth in [19] is 87.3%; in experiment [20], 68.6%.

As to `CCn1cc(Cc2cc(C(=O)Nc3cc4cc(OC)c(OC)cc4c(C)n3)ccc2Cl)cn1`, the growth in experiment [1] is 52%; in [2], 30.8%; in experiment [3] it was 102%; in [4] it was 39.8%; in [5], 76.3%; in experiment [6] it was 47.1%. Besides, the growth was 17.6% in experiment [7]; 38.9% in experiment [8]; 51.7% in experiment [9]; 46.4% in experiment [10]; 55.3% in experiment [11]; 34.4% in experiment [12]. Moreover, the growth in experiment [13] was 63.4%; in experiment [14], 36.3%; in experiment [15] it was 73.2%; in experiment [16] it was 49.3%; in [17], 39.7%; in [18] it was 8.23% (active). Further, the results for the growth in [19] and in [20] were 40.9% and 32.6%, respectively.

As to `Cn1c(=O)c2[nH]c(SC/C(=N/O)c3ccc(Br)cc3)nc2n(C)c1=O`, the growth in experiment [1] was 35.7%; in experiment [2] it was -7.02% (active); in experiment [3], 34.8%; in [4], 8.56% (active); in [5] it was 20.9%; in experiment [6], -72.9% (active). Further, the growth in experiment [7] was -14.5% (active); in experiment [8], 60.4%; in experiment [9] it was -68.6% (active); in [10], 110%; in experiment [11] it was 68.4%; in [12], 67.1%. For the same compound, the growth in [13] was 20%; in experiment [14], -5.9% (active); in [15] it was -73.4% (active); in experiment [16] it was 50%; in experiment [17] it was 13.9%; in [18], -53.6% (active). Moreover, the growth in experiment [19] is 84%; in experiment [20] it was 58.8%.

For the compound `COc1ccc(-c2cc(-c3cccnc3)nc3sc4c(N)c(C(C)=O)c(-c5ccccc5)nc4c23)cc1OC`, the growth is 66.7% in [1]; 94.3% in experiment [2]; 90.5% in experiment [3]; 76.5% in experiment [4]; 78% in experiment [5]; 61.9% in experiment [6]. Moreover, the growth in [7] was 56.6%; in experiment [8], 69%; in [9] it was 68.9%; in [10], 94.8%; in experiment [11], 80.9%; in experiment [12], 32.3%. Moreover, the growth in [13] was 93.3%; in experiment [14], 51.5%; in experiment [15], 50.1%; in [16] it was 69.6%; in experiment [17] it was 48.7%; in experiment [18], 52.8%. In addition, the growth in experiment [19] was 92.3%; in experiment [20], 104%.

With `O=C1CCCCN1c1ccc(C2=NCCCN2)cc1`, the growth in [1] is 99.2%; in experiment [2] it was 101%; in experiment [3], 92.3%; in experiment [4], 101%; in experiment [5] it was 94.9%; in experiment [6], 117%. The growth in experiment [7] was 79.1%; in experiment [8], 97%; in [9], 95%; in experiment [10], 104%; in experiment [11] it was 103%; in [12], 80.6%. For the same compound, the growth in experiment [13] was 77.4%; in [14] it was 88.6%; in experiment [15], 90.4%; in [16], 92%; in experiment [17] it was 85.1%; in [18], 64.7%. The growth was 111% in experiment [19] and 104% in experiment [20].

Regarding `O=C1Nc2ccccc2/C1=N/N1C(=O)CN(CCCl)C1=O`, the growth in [1] is 100%; in experiment [2] it was 95.1%; in experiment [3], 101%; in experiment [4] it was 97.5%; in experiment [5] it was 102%; in [6] it was 110%. Further, the growth in [7] is 89.7%; in experiment [8] it was 104%; in experiment [9], 101%; in [10], 112%; in experiment [11], 119%; in experiment [12], 97.5%. For the same compound, the growth was 107% in experiment [13]; 117% in [14]; 115% in [15]; 102% in [16]; 99.6% in [17]; 105% in experiment [18]. The growth in experiment [19] is 96.6%; in experiment [20], 107%.

Take `O=S(=O)(Nc1ccc2ccccc2c1)c1ccc(-c2cnc(C3CC3)o2)cc1`: the growth in experiment [1] was 41.1%; in experiment [2], 62.1%; in [3] it was 48.7%; in [4] it was 31.6%; in experiment [5], 15.2%; in [6], 54.2%. Moreover, the growth in [7] is -0.255% (active); in [8], 37.6%; in experiment [9], 42.7%; in experiment [10] it was 1.46% (active); in experiment [11], 18%; in experiment [12], 10.4%. The growth in experiment [13] was 50.3%; in experiment [14], 52.4%; in [15], 2.78% (active); in experiment [16], 53.5%; in experiment [17], 34.2%; in [18], 6.39% (active). Further, the figures for the growth in experiment [19] and in [20] were 44.5% and 19.4%, respectively.

For the origin of these results see PubChem BioAssay (NCI).
